# Experimental data taken from PubChem BioAssay (Tox21).
# The source made the active and inactive calls. Where a call stands in place of a potency, no number is given. Unless noted, calls follow the shape of the full dose curve.
# Target: Thyrotropin-releasing hormone receptor (Homo sapiens) (UniProt P34981)
# Experiment: qHTS assay to identify small molecule antagonists of the thyrotropin-releasing hormone receptor (TRHR) signaling pathway (AID 1346877; active = well fitted inhibition curve with a large enough effect in the repeat runs, not every such curve was filed as active)
# Conditions: TRHR-HEK293, TRH-induced calcium fluorescence, antagonist mode; series mostly up to 51.3 µM
# Procedure, shortened: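 HEK293/TRHR cells, 18 h, 37 °C; Ca2+ dye 2 h; cpd 5 min RT; TRH 1 nM final; fluorescence read 3 min, 1 s intervals; 15 concs, triplicate.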
# Thyrotropin-releasing hormone receptor (Homo sapiens), sequence (P34981 whole entry, looked up): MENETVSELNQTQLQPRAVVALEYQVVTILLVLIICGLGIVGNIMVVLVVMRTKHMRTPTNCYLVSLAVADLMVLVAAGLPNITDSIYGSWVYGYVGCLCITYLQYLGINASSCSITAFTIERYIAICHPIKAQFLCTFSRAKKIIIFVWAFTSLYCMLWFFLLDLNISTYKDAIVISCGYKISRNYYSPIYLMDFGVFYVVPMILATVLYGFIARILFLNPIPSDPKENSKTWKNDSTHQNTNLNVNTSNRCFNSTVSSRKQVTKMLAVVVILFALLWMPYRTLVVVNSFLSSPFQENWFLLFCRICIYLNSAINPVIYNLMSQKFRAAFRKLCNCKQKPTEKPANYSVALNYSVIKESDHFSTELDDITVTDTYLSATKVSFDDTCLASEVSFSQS
row,Structure (SMILES),Potency
1,O=C(O)c1cc(O)c(O)c(O)c1,inactive
2,O=C(O)c1ccc2c(c1)C(=O)OC2=O,inactive
3,O=C(Oc1ccccc1)c1ccccc1,inactive
4,OC[C@H]1O[C@@](CO)(O[C@H]2O[C@H](CO)[C@@H](O)[C@H](O)[C@H]2O)[C@@H](O)[C@@H]1O,inactive
5,O=c1[nH]c(=O)n([C@H]2C[C@H](O)[C@@H](CO)O2)cc1Br,inactive
6,CC(=O)CC(=O)Nc1ccccc1C,inactive
7,Fc1ccc(Br)cc1,inactive
8,CC(c1cc2ccccc2s1)N(O)C(N)=O (centres undefined),inactive
9,C=CCOC(=O)c1ccccc1C(=O)OCC=C,inactive
10,CC1CCC(C(C)C)C(O)C1 (centres undefined),inactive
11,Cc1cccnc1,inactive

# Target: Thyrotropin-releasing hormone receptor (Homo sapiens) (UniProt P34981)
# Experiment: qHTS assay to identify small molecule agonists of the thyrotropin-releasing hormone receptor (TRHR) signaling pathway (AID 1346891);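 also: HEK293 cells expressing TRHR with calcium dye readout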
# Conditions: TRHR-HEK293 calcium fluorescence, agonist mode; series mostly up to 57.6 µM
# Procedure, shortened: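 In 1536-format, 1500 TRHR-Hek293 cells per well grew 18 h, took up calcium dye for 2 h at 37 °C, received compound, and were read kinetically; 15-point titrations, triplicates.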
row,Structure (SMILES),outcome
1,O=c1[nH]c(=O)n([C@H]2CCCO2)cc1F,inactive
2,C=CCNC(N)=S,inactive
3,c1ccc2c(c1)ccc1ccccc12,inactive
4,CC(=O)OCC(=O)[C@@]12N=C(C)O[C@@H]1C[C@H]1[C@@H]3CCC4=CC(=O)C=C[C@]4(C)[C@H]3[C@@H](O)C[C@@]12C,inactive
5,Cc1ccc2oc(=O)ccc2c1,inactive
6,CCC(O)OC(O)CC (centres undefined),inactive
7,O=C(O)c1ccc(C(=O)O)cc1,inactive
8,CCCCCCCCCCCCc1ccccc1,inactive
9,CCCCCC1=CCCC1=O,inactive
10,CCCCC(CC)COC(=O)CCCCC(=O)OCC(CC)CCCC (centres undefined),inactive
11,CCCCCC(N)=O,inactive
12,CC(=O)c1ccccc1,inactive
13,CSCCC=O,inactive
14,Cc1ccc(N(C)C)cc1,inactive
15,CCCCCCCC(=O)OC,inactive
16,CCc1cccc(C)c1N,inactive
17,OCC(CO)(CBr)CBr,inactive
18,CC[C@H](C)C(=O)O[C@H]1C[C@@H](C)C=C2C=C[C@H](C)[C@H](CC[C@@H]3C[C@@H](O)CC(=O)O3)[C@H]21,inactive
19,CN(C)CCCN,inactive

row,Structure (SMILES),outcome
1,O=S1(=O)CC=CC1,inactive
2,CC(C)(C)[C@@H](O)[C@@H](Cc1ccc(Cl)cc1)n1cncn1,inactive
3,C#CCN(C)Cc1ccccc1,inactive
4,C[Si](O[Si](C)(C)C)O[Si](C)(C)C,inactive
5,Oc1cccc2ccccc12,inactive
6,CCCCCC/C(C=O)=C\c1ccccc1,inactive
7,CCCCCCCCCCCCCCO,inactive
8,Nc1cc([N+](=O)[O-])ccc1O,inactive
9,O=C(O)c1cc(O)c(O)c(O)c1,inactive
10,O=C(O)c1ccc2c(c1)C(=O)OC2=O,inactive
11,O=C(Oc1ccccc1)c1ccccc1,inactive
12,OC[C@H]1O[C@@](CO)(O[C@H]2O[C@H](CO)[C@@H](O)[C@H](O)[C@H]2O)[C@@H](O)[C@@H]1O,inactive
13,O=c1[nH]c(=O)n([C@H]2C[C@H](O)[C@@H](CO)O2)cc1Br,inactive
14,CC(=O)CC(=O)Nc1ccccc1C,inactive
15,Fc1ccc(Br)cc1,inactive
16,CC(c1cc2ccccc2s1)N(O)C(N)=O (centres undefined),inactive
17,C=CCOC(=O)c1ccccc1C(=O)OCC=C,inactive
18,CC1CCC(C(C)C)C(O)C1 (centres undefined),inactive
19,Cc1cccnc1,inactive
